# The full ranking holds about 18,000 sequences; the median of “log2 normalized intensity” is about 0.36, and the highest 2% start at about 7.3. What follows is part of a selection rich in the highest values, with near analogues and random picks from the rest.
# Target: T1, HNF4alpha8 (COS-7 nuclear extract) (Homo sapiens, UniProt P41235-5 1-452)
# T1 sequence: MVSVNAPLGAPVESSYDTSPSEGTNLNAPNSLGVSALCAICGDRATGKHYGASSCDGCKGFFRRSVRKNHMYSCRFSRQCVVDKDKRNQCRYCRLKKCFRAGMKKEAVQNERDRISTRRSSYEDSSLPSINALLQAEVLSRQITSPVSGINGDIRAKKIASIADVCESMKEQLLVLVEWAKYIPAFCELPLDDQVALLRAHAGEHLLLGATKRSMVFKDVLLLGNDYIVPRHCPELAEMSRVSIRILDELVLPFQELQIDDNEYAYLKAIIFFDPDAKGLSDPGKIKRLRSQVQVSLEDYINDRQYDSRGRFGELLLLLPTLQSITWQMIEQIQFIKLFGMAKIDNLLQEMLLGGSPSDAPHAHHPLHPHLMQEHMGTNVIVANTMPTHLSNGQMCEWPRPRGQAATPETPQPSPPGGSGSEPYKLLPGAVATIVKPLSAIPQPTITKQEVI
# Assay: protein-binding microarray; COS-7 nuclear extract on double-stranded Agilent 4x180k PBM; binding buffer, salt, pH and temperature not given in the material; high values mean tight binding
# Settings: chain copies: 2; label: 3' end of strand 1 on the slide; dsDNA, one strand shown
# In short: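 Nuclear extracts came from COS-7 cells transiently transfected by CaPO4 with a human HNF4α isoform expression vector. They were applied to a custom Agilent SurePrint G3 4x180k array of ~60-nt oligonucleotides, made double-stranded, with ~44,000 test sequences spotted in quadruplicate. Bound HNF4α was imaged at 2-µm resolution on an Agilent G2565CA scanner. Binding signal was taken as background-corrected, normalized gProcessedSignal from Agilent software.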
row,Sequence,binding signal [log2 normalized intensity]
1,AAACAATGACCTCTGCACCCTTCCCTGAGTGCCTAGGGAGATTAGAGTATCGGTCGA,4.47
2,GTTGCCTGTGAGTCAGGTACCTGCTTCTGCGCCTAGGGAGATTAGAGTATCGGTCGA,0.609
3,CAGTTTGGACTTTGATCCTGATGACTGCAGGCCTAGGGAGATTAGAGTATCGGTCGA,8.17
4,AAACGCTGAAGTCTCAAAGTTCACCACTTTGCCTAGGGAGATTAGAGTATCGGTCGA,3.3
5,TGGCGTATGCAGCAGGGCAGCAGCCTGACCGCCTAGGGAGATTAGAGTATCGGTCGA,0.823
6,CAGTTGACCTTTGAACACCACAAGTTTGAAGCCTAGGGAGATTAGAGTATCGGTCGA,6.74
7,TAGATAAGAGCTGAGGAAGTGCTGACCTTTGCCTAGGGAGATTAGAGTATCGGTCGA,6.57
8,AAAGATTGCAGCAAGGAATTCAACCCTTGTGCCTAGGGAGATTAGAGTATCGGTCGA,2.23
9,TATTCAGTCCCCCATCCCAGAGGTCAAACTGCCTAGGGAGATTAGAGTATCGGTCGA,5.57
10,TGTTTGTTTTGAGATAGGGTCTTGCTTTGTGCCTAGGGAGATTAGAGTATCGGTCGA,1.3
11,TCCTGCCTTGGAGAAGTGAACTTTGCCCTCGCCTAGGGAGATTAGAGTATCGGTCGA,10.7
12,TGGACAACTGTACTTTGGACTGGGGACCTGGCCTAGGGAGATTAGAGTATCGGTCGA,6.02
13,ATGGTGTTTGCTTTGTGAAGGCTTATCTGCGCCTAGGGAGATTAGAGTATCGGTCGA,0.591
14,GAGGGTGGGTTCAAAGGTCAGAAAAAGCTGGCCTAGGGAGATTAGAGTATCGGTCGA,7.27
15,ACTTTGACCTTGTTTTCAATGACTACCTGTGCCTAGGGAGATTAGAGTATCGGTCGA,2.13
16,CCCGGACCAGGCCGGGTCACGTGGGTCCAGGCCTAGGGAGATTAGAGTATCGGTCGA,3.63
17,GAGATAAGTCACCTTATCAAGTCCGAACTCGCCTAGGGAGATTAGAGTATCGGTCGA,1.35
18,AACGGCCCAGGGTTAGAGGATGACCTTCCCGCCTAGGGAGATTAGAGTATCGGTCGA,3.71
19,CACATTCCTAGACCTTTGACCTTTATACCTGCCTAGGGAGATTAGAGTATCGGTCGA,8.55
20,TGTCCTGTGATTAAGGTCAATGGGAAACTAGCCTAGGGAGATTAGAGTATCGGTCGA,1.05
21,CTGCGTAACTTACAGTGCACTTTGACCGCTGCCTAGGGAGATTAGAGTATCGGTCGA,7.74
22,CACAGAGCAAAGGTCATGCATAGAAGTATGGCCTAGGGAGATTAGAGTATCGGTCGA,4.43

row,Sequence,binding signal [log2 normalized intensity]
1,CATGACCTTTGGACTGTGACCCCACCTCTCGCCTAGGGAGATTAGAGTATCGGTCGA,7.69
2,TATGCTTTTATTTAACTTCTGGGGGCAAGGGCCTAGGGAGATTAGAGTATCGGTCGA,2
3,AGGGATTTCAGTGCCCTCATAAGAGACTTTGCCTAGGGAGATTAGAGTATCGGTCGA,2.22
4,TCAGATAGCTTTAGCCGGACTTTGTCCTTTGCCTAGGGAGATTAGAGTATCGGTCGA,8.54
5,TCTACACTGCTTACCCTGCAGTGTGACCTTGCCTAGGGAGATTAGAGTATCGGTCGA,4.68
6,AAAGGCTGTCACACTTGCCCTTTGCCCTCAGCCTAGGGAGATTAGAGTATCGGTCGA,8.84
7,CACAGTGTTATTTGCTGAGGTGGGGGAGGTGCCTAGGGAGATTAGAGTATCGGTCGA,0.772
8,AAGTTCATGGAAAGTTTCACTTTCTCTTATGCCTAGGGAGATTAGAGTATCGGTCGA,0.0777
9,CCTCCTCTCTGGGTCAAAGGTCATCGCACCGCCTAGGGAGATTAGAGTATCGGTCGA,8.5
10,AGGTACTGGTAGCCTGGGCCCCAGGGGACGGCCTAGGGAGATTAGAGTATCGGTCGA,-0.625
11,CAGGACTGCGTAACTTACAGTGCACTTTGAGCCTAGGGAGATTAGAGTATCGGTCGA,5.6
12,GTCTTATCTACCTGGCTTGTTTGCAAAGCAGCCTAGGGAGATTAGAGTATCGGTCGA,0.749
13,GTGACCTTTGACCTCAGAGAGCCGGAAACTGCCTAGGGAGATTAGAGTATCGGTCGA,8.02
14,GACCTCTGGACCTCATCTTCCTCCCCAATAGCCTAGGGAGATTAGAGTATCGGTCGA,4.6
15,TGTCACACTGGCCTTTGCCCTCGCTGGCGGGCCTAGGGAGATTAGAGTATCGGTCGA,5.25
16,GGCAAGATTTTGTCCTGAGTTATTGGAAGAGCCTAGGGAGATTAGAGTATCGGTCGA,0.282
17,CCTTGCCACCCACACTGCAGCAAAACTTTAGCCTAGGGAGATTAGAGTATCGGTCGA,-0.731
18,AGCATATTTGGCCACATCCTGTCTCCTTTAGCCTAGGGAGATTAGAGTATCGGTCGA,1.11
19,CTTGAGTCCAGGAGTGCAAAGCTGCTATGAGCCTAGGGAGATTAGAGTATCGGTCGA,-0.723
20,TTATGCAGACCTTTGCCCTTTGTTTACATAGCCTAGGGAGATTAGAGTATCGGTCGA,5.95
21,GTCTCTCAGGCACAGCTCGACCTTTGACCTGCCTAGGGAGATTAGAGTATCGGTCGA,10
22,TGTATACTTATGTAGAAAGATATCTCTGTGGCCTAGGGAGATTAGAGTATCGGTCGA,1.3

# — publication PMC10726135, “HNF4α isoforms regulate the circadian balance between carbohydrate and lipid metabolism in the liver”
